Nine compounds from PubChem BioAssay (NCATS) can be followed below.

The structures appear in SMILES notation.

Experiment [1] can be described thus: qHTS profiling of the MIPE4 collection as inhibitors of Plasmodium falciparum (3D7) proliferation (AID 743344).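 Further: scaled between DMSO vehicle wells and 0.29 µM artemisinin as full inhibition.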 The conditions noted are these: P. falciparum 3D7 in erythrocytes, SYBR Green DNA fluorescence, 72 h; at 28.5 µM unless noted. Put shortly: (§1)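 Erythrocytes infected with P. falciparum (0.3% parasitemia, 2.5% hematocrit) incubated with compounds 72 h at 37 C, 5% CO2. Lysis with saponin/Triton buffer containing SYBR Green I, overnight at room temperature in the dark; DNA fluorescence (485/535 nm) normalised to 0.29 uM artemisinin and DMSO.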

The nature of experiment [2]: qHTS profiling of the MIPE4 collection as inhibitors of Plasmodium falciparum (DD2) proliferation (Rep 2) (AID 743346). The conditions noted are these: P. falciparum Dd2 in erythrocytes, SYBR Green DNA, 72 h; at 28.5 µM unless noted. Put shortly: as §1
Experiment [3] can be described thus: qHTS profiling of the MIPE4 collection as inhibitors of Plasmodium falciparum (HB3) proliferation (AID 743347).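 Further: plate controls were DMSO vehicle wells for no effect and artemisinin wells for full effect.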 The conditions noted are these: P. falciparum HB3 in erythrocytes, SYBR Green DNA, 72 h; at 28.5 µM unless noted. The essentials: as §1
In general terms: Quantitative high-throughput screening tests each substance at several concentrations.

Experiment [4] can be described thus: qHTS profiling of the MIPE4 collection as inhibitors of Plasmodium falciparum (DD2) proliferation (AID 743345). The conditions noted are these: P. falciparum Dd2 in erythrocytes, SYBR Green DNA, 72 h; at 28.5 µM unless noted. Put shortly: as §1

Turning to `CCC[C@H]1C[C@H](C(=O)N[C@@H]([C@@H]2O[C@@H](SC)[C@@H](O)[C@@H](O)[C@@H]2O)[C@H](C)Cl)N(C)C1`, the parasite growth, % of DMSO control in experiment [1] was 30.4%. Also, the parasite growth, % of control (lower = inhibition) in experiment [2] amounted to 24.6%.
For the compound `CC(C)(C)[C@H](NC(=O)c1ccc(N)c(Cl)c1)C(=O)N1CCC[C@@H]1C(=O)N[C@H](C#N)CC(=O)O`, in experiment [1], the parasite growth, % of DMSO control is 160% [at 3.19 µM]. In experiment [2], the parasite growth, % of control (lower = inhibition) was 108% [at 3.19 µM].
As to `CCN1CCN(C(=O)N[C@H](C(=O)N[C@@H]2C(=O)N3C(C(=O)O)=C(CSc4nnnn4C)CS[C@@H]23)c2ccc(O)cc2)C(=O)C1=O`, the parasite growth, % of DMSO control in experiment [1] amounted to 91.3% [at 9.64 µM]. In addition, in experiment [2], the parasite growth, % of control (lower = inhibition) is 57.9% [at 9.64 µM]. The same compound yielded a growth, % of control in experiment [3] of 90.1% [at 9.64 µM].
The compound `C[C@H]1C[C@H]2[C@@H]3CCC4=CC(=O)C=C[C@]4(C)[C@@H]3C(=O)C[C@]2(C)[C@@]1(O)C(=O)CO` showed a parasite growth, % of DMSO control in experiment [1] of 63%. Also, the parasite growth, % of control (lower = inhibition) in experiment [2] was 81.9%. The growth, % of control in experiment [3] was determined as 86.6%.
Consider `COc1ccc(Nc2cc(-c3cnc(N)nc3)nc(N3CCOCC3)n2)cn1`, for which the parasite growth, % of DMSO control in experiment [1] was 16.3%. The same compound yielded a growth, % of control in experiment [3] of 6.14%.
Compound `Cn1cc(C[C@@H](N)C(=O)O)c2ccccc21` yielded a parasite growth, % of DMSO control in experiment [1] of 103% [at 9.64 µM]. Moreover, the growth, % of control in experiment [3] was 98.8% [at 9.64 µM].
In the case of `NC[C@H]1O[C@H](O[C@H]2[C@@H](O)[C@@H](O[C@H]3O[C@H](CO)[C@@H](O)[C@H](N)[C@@H]3O)[C@H](N)C[C@@H]2N)[C@H](N)C[C@H]1O`, in experiment [1], the parasite growth, % of DMSO control was 97.7%. The same compound showed a growth, % of control in experiment [3] of 88.3%.
Take `C[N+](C)([O-])CCNc1ccc(NCC[N+](C)(C)[O-])c2c1C(=O)c1c(O)ccc(O)c1C2=O`: the parasite growth remaining, % of DMSO control (lower = more inhibition) in experiment [4] was determined as 13.5%.
`NC(=O)c1cccc(-c2cccc(OC(=O)NC3CCCCC3)c2)c1` had a growth, % of control in experiment [3] of 94.2%.
